PubChem BioAssay (EPA / NIEHS)
Calls of active or inactive are those of the source. The calls were made as follows: active = hit-call score of the fitted dose curve at least 0.9, where 1 is the maximum; inactive = score below 0.9.

Experiment: ATG_M_32_CIS: Attagene CIS-FACTORIAL HepG2 Assay for M32 Transcription Factor (Internal Marker) (AID 2282949);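 also: background control marker of the multiplexed CIS panel rather than a real target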
Conditions: HepG2 Attagene cis-factorial M32 reporter, mRNA; actives raise or lower the signal
Description: ATG_CIS is a cell-based, multiplexed-readout assay that uses HepG2, a human liver cell line, with measurements taken at 24 hours after chemical dosing in a 24-well plate.ATG_M_32_CIS is one of 52 assay component(s) measured or calculated from the ATG_CIS assay. It is designed to make measurements of mRNA induction, a form of inducible reporter, as detected with fluorescence intensity signals by Reverse transcription polymerase chain reaction (RT-PCR) and Capillary electrophoresis technology.Data from the assay component ATG_M_32_CIS was analyzed into 1 assay endpoint. This assay endpoint, ATG_M_32_CIS, was analyzed with bidirectional fitting relative to DMSO as the negative control and baseline of activity. Using a type of inducible reporter, measures of mRNA for gain or loss-of-signal activity can be used to understand the background control at the transcription factor-level as they relate to the gene . Furthermore, this assay endpoint can be referred to as a secondary readout, because this assay has produced multiple assay endpoints where this one serves a background control function. To generalize the intended target to other relatable targets, this assay endpoint is annotated to the background measurement intended target family, where the subfamily is internal marker.
Human liver HepG2 cells are transiently transfected with multiple reporter transcription units (MRTUs) in 6-well plates using FuGene 6 reagent (Roche; 3 ml FuGene/1 mg DNA). The MRTU constructs are regulated by a cis-regulating element (promoter). […] A major difference between the CIS and TRANS system is that in CIS activities of endogenous TFs are measured, whereas the TRANS assay evaluates changes in activities of exogenous, chimeric NR-Gal4 proteins. […] At the end of 24 hour incubation, total RNA was isolated using TriZol reagent (Invitrogen). The isolated RNA is then reverse-transcribed using oligo(dT) primer and Mo-MLV reverse transcriptase (Invitrogen) with DNAse I (Ambion) treatment for 30 min. The one-tenth of the produced cDNA was amplified by PCR using Taq DNA polymerase (Invitrogen) and two reporter sequence-specific primers. The PCR products were fluorescently labeled by primer extension with 6-arboxyfluorescein (6-FAM) 5'-labeled reporter sequence-specific primer (2 min at 95 C, 20 s at 68 C and 10 min at 72 C) and these products were digested with 5U of HpaI (New England Biolabs) for 2h at 37 C. The fragments were purified using Qiaquick PCR columns (Qiagen), analyzed on an ABI 3130xL genetic analyzer (Applied Biosystems) with peak positions identified by using a set of X-rhodamine (ROX)-labeled MapMarker1000 molecular weight standards (BioVentures). The raw capillary electrophoresis data was processed using Attagraph software (Attagene).

Row | Compound | outcome
1 | CC(=O)c1ccc2ccccc2c1 | inactive
2 | C=C(C)C(=O)OCCC(C)OC(=O)C(=C)C (stereo not given) | inactive
3 | CC(C)C(=O)OCC=Cc1ccccc1 | inactive
4 | CCCC1CCC(=O)CC1 | inactive
5 | CC(=O)Nc1cc(S(=O)(=O)O)cc2cc(S(=O)(=O)O)c(N=Nc3ccccc3)c(O)c12 | inactive
6 | CC(=O)c1ccc(C)cc1 | inactive
7 | CCCCCC(=O)O[C@]1(C(C)=O)CC[C@H]2[C@@H]3CCC4=CC(=O)CC[C@]4(C)[C@H]3CC[C@@]21C | inactive
8 | Cc1cc(O)c2c(c1)C(=O)c1cc(O)cc(O)c1C2=O | inactive
9 | CC/C=C\CCOC(C)OCC (stereo not given) | inactive
10 | CC1=C(C=O)C(C)(C)CCC1 | inactive
11 | CCCC[N+](C)(CCCC)CCCC | inactive
12 | CC(C)(CO)CO | inactive
13 | CC(=O)CC(=O)N(C)C | inactive
14 | COc1ccc(C(C)=O)cc1 | inactive
15 | OCCCO | inactive
16 | CC(=N[Si](C)(C)C)O[Si](C)(C)C | inactive
17 | CCCO | inactive
18 | CCCCCCOc1ccc(O)cc1 | inactive
19 | NC(=O)c1c(Cl)cccc1Cl | inactive
20 | CCCCCCCOC(C)=O | inactive

Row | Compound | outcome
21 | CN(C)CCC=C1c2ccccc2CCc2ccccc21 | inactive
22 | O=C(O)c1ccco1 | inactive
23 | CCCCOC(=O)C(C)OC(=O)CCC (stereo not given) | inactive
24 | CCNC(=S)NCC | inactive
25 | C=C(C)C(=O)OCCC[Si](OC)(OC)OC | inactive
26 | CCCCC/C=C\C=C\C(=O)OCC | inactive
27 | CC1=CC[C@@H](C(C)(C)O)CC1 | inactive
28 | CC(=O)C1C(=O)C=C(C)OC1=O (stereo not given) | inactive
29 | COC(=O)C(C)Oc1ccc(Oc2ncc(C(F)(F)F)cc2Cl)cc1 (stereo not given) | inactive
30 | C=C(C)CCCC(C)CCO (stereo not given) | inactive
31 | CC(C)Cc1ccc(C(C)C(=O)O)cc1 (stereo not given) | inactive
32 | CCOCC(C)O (stereo not given) | inactive
33 | Cc1cccc(O)c1 | inactive
34 | CC(CO)c1ccccc1 (stereo not given) | inactive
35 | CCc1cccc(O)c1 | inactive
36 | C=CCOCC(O)CO (stereo not given) | inactive
37 | CC(C)(C)C1CCC(O)CC1 (stereo not given) | inactive
38 | NNC(=O)OCc1ccccc1 | inactive
39 | O=S1(=O)CC=CC1 | inactive
40 | CC(=O)N(C)C | inactive
